Results taken from PubChem BioAssay.
Calls of active or inactive are those of the source.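 How the source made its calls, unless noted: active means inhibition above 20% together with a positive visual image hit; inconclusive means visual image hit but inhibition not above 20%; inactive means no visual image hit.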

What was measured:
[1] = inhibitors of TNFa-induced NFkB p65 translocation, primary screen, imaging, HUVEC, MLSMR starter and 10KST1 sets (AID 438); conditions: HUVEC TNFa-induced p65 nuclear translocation; cell count: measured here: nuclei count (cytotoxicity indicator), at 2.08 µM; inhibition: at 2 µM, stronger effect = higher value, 0% TNFa-plus-vehicle, 100% no-TNFa wells;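 further: compound added about 3h40 before a 20 min TNFalpha stimulation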;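 on inhibition: signal is the nuclear over cytoplasmic p65 intensity ratio per well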
[2] = reduction of polyQ htt aggregates in cells – imaging, exon1htt(103Q)mCFP cells, high-content imaging, primary screen (AID 483;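 active means visual image review flags a hit and inhibition of aggregation exceeds 20%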;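 further: compound exposure lasted 3 days before fixation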;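 on nuclei count: percent of the per-plate median nuclei count of sample wells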); conditions: exon1htt(103Q)mCFP cell line, aggregate imaging, at 2 µM; inhibition of aggregation: stronger effect = higher value; nuclei count: measured here: cell count, toxicity
[3] = endothelial E-selectin expression blockers – imaging, HUVEC, immunofluorescence, MLSMR starter and 10KST1 sets, primary screen (AID 487;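 active means visually confirmed hit in the image check and inhibition above 20%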;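 on inhibition: signal is fraction of cell area covered by stained E-selectin grains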;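 on nuclei count: 100% = median nuclei count of all wells on the same plate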); conditions: HUVEC TNFalpha-induced E-selectin immunofluorescence imaging, at 2 µM; inhibition: stronger effect = higher value; nuclei count: measured here: cell number, toxicity
[4] = target: Voltage-gated potassium channel subunit beta-2 (Rattus norvegicus) (UniProt P62483); assay: inhibitors of rat Kvbeta2 reductase activity – biochemical, NADPH fluorescence, primary screen (AID 622;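 active means fluorescence slope higher than the sample average by over 3 SD, cut at about -0.22 in these data, passing the limit was not always enough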;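 further: slope of raw intensity against log time taken from 70 to 1610 s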); conditions: recombinant KvBeta, 4-cyanobenzaldehyde reduction, at 10 µM, stronger effect = higher value
Sequence of Voltage-gated potassium channel subunit beta-2 (Rattus norvegicus) (P62483 whole entry, looked up): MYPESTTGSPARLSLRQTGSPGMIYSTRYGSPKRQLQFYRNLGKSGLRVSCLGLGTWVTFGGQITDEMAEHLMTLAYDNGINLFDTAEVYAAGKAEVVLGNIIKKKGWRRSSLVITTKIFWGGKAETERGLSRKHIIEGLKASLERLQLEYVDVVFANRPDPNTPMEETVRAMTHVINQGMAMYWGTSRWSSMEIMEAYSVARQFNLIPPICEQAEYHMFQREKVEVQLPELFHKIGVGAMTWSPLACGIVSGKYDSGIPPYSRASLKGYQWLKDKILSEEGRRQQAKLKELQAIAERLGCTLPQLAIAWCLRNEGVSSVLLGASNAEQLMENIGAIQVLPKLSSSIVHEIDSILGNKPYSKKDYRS

[5] = target: Voltage-gated potassium channel subunit beta-2 (Rattus norvegicus) (UniProt P62483); assay: enhancers of rat Kvbeta2 NADPH turnover – biochemical, NADPH fluorescence, primary screen (AID 623;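 active means NADPH fluorescence slope more negative than the mean of all samples by about 3 SD, 99.7% confidence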;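 further: fluorescence intensity change per second fitted from 20 to 320 s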); conditions: Recombinant KvBeta, NADPH fluorescence decrease slope, 10 min; at 10 µM; stronger effect = lower value
[6] = target: Alpha-2C adrenergic receptor (Homo sapiens) (UniProt P18825); assay: compounds altering alpha2C-coupled GIRK flux – cell-based, HEK293 alpha2C/GIRK1/2, thallium flux, primary screen (AID 624;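 active means fluorescence slope after compound addition differing from the mean of all screened samples at 99.7% confidence, in either direction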;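 further: slope of fluorescence ratio to pre-addition baseline per second over 15 to 24 s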); conditions: thallium flux BTC fluorescence, at 10 µM, actives lie on both sides
Sequence of Alpha-2C adrenergic receptor (Homo sapiens) (P18825 whole entry, looked up): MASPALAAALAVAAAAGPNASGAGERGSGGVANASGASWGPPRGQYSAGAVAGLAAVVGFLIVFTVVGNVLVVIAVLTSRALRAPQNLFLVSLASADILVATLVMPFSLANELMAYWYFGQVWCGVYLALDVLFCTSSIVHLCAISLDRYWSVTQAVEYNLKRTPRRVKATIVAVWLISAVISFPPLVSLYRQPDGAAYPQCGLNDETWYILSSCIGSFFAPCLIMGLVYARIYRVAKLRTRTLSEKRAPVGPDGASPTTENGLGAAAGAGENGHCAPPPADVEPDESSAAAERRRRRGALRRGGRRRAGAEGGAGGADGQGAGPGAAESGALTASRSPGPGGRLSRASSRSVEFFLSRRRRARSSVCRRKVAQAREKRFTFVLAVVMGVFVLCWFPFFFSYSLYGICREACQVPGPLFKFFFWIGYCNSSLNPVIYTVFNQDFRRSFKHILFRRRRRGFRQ

[7] = blockers of RIG-like receptor reporter activation – cell-based, Sendai virus stimulus, luciferase, 10K MLSCN set, TLR/RLR signaling modifier project, primary screen (AID 602276;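 active means inhibition at or above 50% at 10 µM; inactive means inhibition below 50%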;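 further: firefly luciferase from ISG56 promoter only with Renilla not read in this screen; 0% = Sendai virus plus DMSO and 100% = medium plus DMSO without virus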); conditions: HEK293 RL24 IRF3 luciferase reporter, at 10 µM, stronger effect = higher value
[8] = TLR3 IRF3 reporter activation blockers – cell-based, poly I:C stimulus, luciferase, 10K MLSCN set, primary screen (AID 602277;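 active means inhibition of the reporter signal at or above 50%; inactive means inhibition below 50%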); conditions: HEK293-TLR3 RL24 IRF3 luciferase reporter, at 10 µM, stronger effect = higher value

SMILES | cell count [1] | inhibition [1] | inhibition of aggregation [2] | nuclei count [2] | inhibition [3] | nuclei count [3] | fluorescence slope [4] | NADPH fluorescence slope [5] | slope [6] | inhibition [7] | inhibition [8]
CC(C)CSc1nc2ccccc2n1CC(N)=O | 314 | 3% (inactive) | -6.3% (inactive) | 109% | 33.6% (inactive) | 107% | -0.362 (inactive) | -4.7e-05 (inactive) | 0.00549 (inactive) | 13.3% (inactive) | 15.2% (inactive)
CCCCOc1cc(=O)[nH]c(=O)[nH]1 | 379 | 11.7% (inactive) | 14.6% (inactive) | 84.2% | 5.6% (inactive) | 89.2% | -0.383 (inactive) | -5.2e-06 (inactive) | 0.00308 (inactive) | 10.4% (inactive) | 8.55% (inactive)
O=C(COC(=O)C1CC(=O)N(c2ccccc2)C1)c1ccccc1 (stereo not drawn) | 603 | 2.4% (inactive) | -21% (inactive) | 99.9% | -21% (inactive) | 123% | -0.604 (inactive) | -2.9e-05 (inactive) | 0.00601 (inactive) | -13.2% (inactive) | -4.16% (inactive)
O=C(NCCc1c[nH]c2ccccc12)c1ccc(S(=O)(=O)NCc2ccco2)cc1 | 398 | 9.3% (inactive) | 14.7% (inactive) | 89.6% | -42.9% (inactive) | 98.6% | -0.578 (inactive) | -2.7e-05 (inactive) | 0.00486 (inactive) | 15.3% (inactive) | 30.7% (inactive)
COC(=O)c1ccc(CNC(=O)CSc2nc3sc(C)c(C)c3c(=O)n2C)o1 | 319 | 3.3% (inactive) | 12.1% (inactive) | 94.6% | 5.6% (inactive) | 95.6% | -0.434 (inactive) | -4e-05 (inactive) | 0.00252 (inactive) | -0.162% (inactive) | 29.6% (inactive)
O=C(CSc1nccn1-c1cccc(Cl)c1)NC1CCCC1 | 256 | -9.5% (inactive) | -1.4% (inactive) | 95.8% | 39.3% (inactive) | 95.5% | -0.618 (inactive) | 3e-05 (inactive) | 0.00565 (inactive) | 14.4% (inactive) | 29.2% (inactive)
COc1cccc(-c2nc(CS(=O)(=O)CC(=O)N3CCc4ccccc4C3)c(C)o2)c1 | 813 | -17.7% (inactive) | -2% (inactive) | 93% | -74.3% (inactive) | 117% | -0.522 (inactive) | -1.8e-05 (inactive) | 0.00747 (inactive) | 6.4% (inactive) | 16% (inactive)
Cc1ccc(C(=O)NC(Cc2c[nH]c3ccccc23)C(=O)O)o1 (stereo not drawn) | 507 | 4.3% (inactive) | -3.1% (inactive) | 110% | -25% (inactive) | 120% | -0.485 (inactive) | 5.1e-05 (inactive) | 0.0112 (active) | -7.86% (inactive) | 22.8% (inactive)
O=C(CN1CCN(Cc2ccc3c(c2)OCO3)CC1)Nc1ccc2c(c1)OCCO2 | 248 | -3% (inactive) | 2.7% (inactive) | 75.7% | -19.1% (inactive) | 85.5% | -0.583 (inactive) | -4.2e-05 (inactive) | 0.00576 (inactive) | 0.946% (inactive) | 17.2% (inactive)
Cc1sc(NC(=O)CSc2nnc(COc3ccccc3)n2C)c(C#N)c1C | 602 | 2.2% (inactive) | 15.6% (inactive) | 93.8% | -77.2% (inactive) | 113% | -0.335 (inactive) | 5.1e-06 (inactive) | 0.00494 (inactive) | -3.28% (inactive) | -13.7% (inactive)
CCOC(=O)CC12CN3CN(C1)CC(CC(=O)OCC)(C3)C2=O | 596 | -28.6% (inactive) | 7.3% (inactive) | 83.7% | -54.7% (inactive) | 110% | -0.497 (inactive) | -2.2e-05 (inactive) | 0.00533 (inactive) | -1.85% (inactive) | 25.3% (inactive)
COC(=O)c1[nH]c(C)c(/C(O)=C2\C(=O)C(=O)N(CCN3CCOCC3)C2c2cccs2)c1C (stereo not drawn) | 450 | -4.8% (inactive) | 2.2% (inactive) | 96.3% | -53.2% (inactive) | 126% | -0.254 (inactive) | -2.8e-05 (inactive) | 0.00576 (inactive) | 15.2% (inactive) | 11.2% (inactive)
CC1=CCC(C(C)(C)NC(=O)c2ccccc2)C/C1=N\O (stereo not drawn) | 313 | 2% (inactive) | -4.5% (inactive) | 89.1% | -6.2% (inactive) | 120% | -0.624 (inactive) | -1.5e-05 (inactive) | 0.00574 (inactive) | 17.1% (inactive) | 20.6% (inactive)
